From PubChem BioAssay (NCI)
About 83,000 compounds went through this panel and 20% of them were active in at least one assay; those are over-represented in the sample as a whole.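 Treatment: one concentration, 48 hours, 96-well format. Scoring: percent growth, with anything below 10 considered active.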 Unmarked numbers belong to inactive results. Active and inactive are the calls of the source.

Tested on: HL-60(TB) leukemia
Assay: NCI-60 one-dose screen, 48 h (100 = growth as untreated, 0 = no growth, -100 = all killed)
Conditions: 10 µM unless noted

Row | Structure (SMILES) | growth
1 | O=C1Nc2cc(Cl)ccc2/C1=C\c1ccc(OCc2ccc(Br)cc2F)cc1 | 66.2%
2 | O=C1c2c(O)cc(O)cc2O[C@@H](c2ccc(O)cc2)[C@@H]1c1c(O)cc(O)c2c(=O)cc(-c3ccc(O)c(O)c3)oc12 | 103%
3 | COc1cc(NC(=O)Nc2cccc(-c3cc(=O)c4c(OC)c(OC)c(OC)cc4o3)c2)cc(OC)c1OC | 45%
4 | Nc1nc(N)c2c(n1)NC(c1ccc(Cl)cc1)CC(c1ccc(Nc3nc(NCCO)nc(Nc4ccc(Cl)cc4)n3)cc1)=N2 (stereo unspecified) | 9.81% (active)
5 | CC(C)=CCC[C@](C)(O)[C@H]1CC[C@]2(C)[C@@H]1CC[C@@H]1[C@@]3(C)CC[C@H](N)C(C)(C)[C@@H]3CC[C@]12C | -24.1% (active)
6 | Oc1ccc(CSc2nnc(-c3ccc(Br)cc3)o2)c2cccnc12 | 23%
